Data taken from publication PMC4336329 (PLoS ONE, 2015).
Hit rate of the full screen: of about 310,000 compounds, about 14,000 (4.5%) showed an effect of 50% or more. Effects have a minus sign here. The list comes from a sample in which strong results are over-represented; it also holds similar structures and randomly drawn compounds.
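Note: peak tail current of the secondary pulse compared with the same well before compound.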

The molecules below were run against human ether-à-go-go-related gene (hERG) potassium channel (human, UniProt Q12809) (assay: primary screen, population patch clamp on CHO cells stably expressing hERG; higher = less effect of the substance).
Chain of human ether-à-go-go-related gene (hERG) potassium channel (Q12809 whole entry, looked up): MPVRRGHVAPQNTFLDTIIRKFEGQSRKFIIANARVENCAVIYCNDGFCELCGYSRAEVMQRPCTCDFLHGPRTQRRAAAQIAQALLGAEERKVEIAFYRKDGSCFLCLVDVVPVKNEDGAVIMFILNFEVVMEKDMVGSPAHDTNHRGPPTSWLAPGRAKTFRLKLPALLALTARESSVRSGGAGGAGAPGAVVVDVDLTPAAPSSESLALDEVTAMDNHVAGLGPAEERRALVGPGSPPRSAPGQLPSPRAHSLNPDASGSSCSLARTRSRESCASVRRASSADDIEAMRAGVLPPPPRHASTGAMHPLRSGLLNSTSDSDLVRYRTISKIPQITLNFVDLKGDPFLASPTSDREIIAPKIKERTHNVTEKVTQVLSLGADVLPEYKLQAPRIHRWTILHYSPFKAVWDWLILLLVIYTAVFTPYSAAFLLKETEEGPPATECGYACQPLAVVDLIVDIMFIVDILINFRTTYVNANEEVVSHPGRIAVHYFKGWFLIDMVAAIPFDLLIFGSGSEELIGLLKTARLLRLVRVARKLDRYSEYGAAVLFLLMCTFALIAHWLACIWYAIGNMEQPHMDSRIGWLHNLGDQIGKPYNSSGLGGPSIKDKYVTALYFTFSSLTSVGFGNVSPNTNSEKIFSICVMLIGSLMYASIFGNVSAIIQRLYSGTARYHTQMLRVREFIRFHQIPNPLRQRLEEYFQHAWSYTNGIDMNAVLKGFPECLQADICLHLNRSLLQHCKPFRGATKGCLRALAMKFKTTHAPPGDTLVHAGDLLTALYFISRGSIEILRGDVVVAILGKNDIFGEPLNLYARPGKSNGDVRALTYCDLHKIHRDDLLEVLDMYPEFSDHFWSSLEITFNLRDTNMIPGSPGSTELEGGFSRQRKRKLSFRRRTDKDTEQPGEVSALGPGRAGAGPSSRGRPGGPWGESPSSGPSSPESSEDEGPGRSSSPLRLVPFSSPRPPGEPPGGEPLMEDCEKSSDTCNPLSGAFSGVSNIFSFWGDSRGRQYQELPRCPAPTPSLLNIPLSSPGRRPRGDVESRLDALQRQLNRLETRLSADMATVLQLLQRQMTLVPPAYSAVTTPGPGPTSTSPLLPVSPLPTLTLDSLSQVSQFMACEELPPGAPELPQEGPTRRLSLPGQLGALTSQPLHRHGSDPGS
`CCC(=O)Nc1ccc(C(=O)Nc2cccnc2)cc1` was tested, and the “hERG current change (%, negative = inhibition) at 10uM” value was -0.52%.
In the case of `CCc1cccc2c(C(=O)COC(=O)c3cnc(C)cn3)c[nH]c12`, the “hERG current change (%, negative = inhibition) at 10uM” value is reported as 2.87%.
In the case of `COc1ccc(-c2csc(N3CCN(S(=O)(=O)c4ccc5c(c4)NC(=O)CO5)CC3)n2)cc1`, the “hERG current change (%, negative = inhibition) at 10uM” value is reported as 17.2%.
In the case of `COc1ccc(C2C=C(c3ccc(Cl)cc3)Nc3nc(NC(C)=O)nn32)cc1` (stereo not drawn), the “hERG current change (%, negative = inhibition) at 10uM” value is reported as -39.7%.
`CN(c1ccccc1)c1nc(N2CCCC2)nc(-n2ccnc2)n1` was tested, and the “hERG current change (%, negative = inhibition) at 10uM” value was -19.5%.
For `Cc1ccc(OCC(=O)N2CCC(Cc3ccccc3)CC2)c([N+](=O)[O-])n1`, the “hERG current change (%, negative = inhibition) at 10uM” value was -67.7%.
With `O=C1CC(c2ccccc2)CC(O)=C1C=NCCN1CCN(C(=O)Nc2ccccc2)CC1` (stereo not drawn) the “hERG current change (%, negative = inhibition) at 10uM” value was -64.4%.
`CC(=O)c1ccc(NC(=O)C2C3CCC(C3)C2C(=O)O)cc1` (stereo not drawn) was tested, and the “hERG current change (%, negative = inhibition) at 10uM” value was 17.8%.
`Cc1ccc(/C=N/N2CCN(Cc3ccccc3)CC2)s1` was tested, and the “hERG current change (%, negative = inhibition) at 10uM” value was -15.7%.
`CCN(CC)CC(=O)c1c[nH]c2ccc(OC)cc12` was tested, and the “hERG current change (%, negative = inhibition) at 10uM” value was -22.9%.
In the case of `COCCn1nnnc1C(c1ccc(Cl)cc1)N1CCN(C(=O)c2ccco2)CC1.Cl` (stereo not drawn), the “hERG current change (%, negative = inhibition) at 10uM” value is reported as -22.4%.
In the case of `O=C(OCC#CCSc1nnc(-c2ccccc2)o1)c1cccs1`, the “hERG current change (%, negative = inhibition) at 10uM” value is reported as -17.7%.
With `CC(=O)Nc1ccc(/C=N/NC(=O)CCN2CCN(c3ccccc3)CC2)cc1` the “hERG current change (%, negative = inhibition) at 10uM” value was -2.3%.
In the case of `CCOC(=O)N1CCN(C(=O)c2ccc3nc(N4CCCCC4)sc3c2)CC1`, the “hERG current change (%, negative = inhibition) at 10uM” value is reported as -15.7%.
`CCOC(CNc1cc(C)nc2c(-c3ccccc3OC)c(C)nn12)OCC` was tested, and the “hERG current change (%, negative = inhibition) at 10uM” value was 8.64%.
`Cc1cccc(Cn2nc(C(C)(C)C)cc2C(=O)Nc2ccc(F)cc2)c1` was tested, and the “hERG current change (%, negative = inhibition) at 10uM” value was 14.8%.
`CN(C)CCCN(C(=O)c1ccc(S(=O)(=O)N(C)Cc2ccccc2)cc1)c1nc2c(F)cccc2s1.Cl` was tested, and the “hERG current change (%, negative = inhibition) at 10uM” value was -38.2%.
`Cc1ccc(S(=O)(=O)N2CCOCC2)cc1C(=O)OCC(=O)c1ccc(Br)cc1` was tested, and the “hERG current change (%, negative = inhibition) at 10uM” value was 14.7%.
With `O=[N+]([O-])c1ccc(-c2c(-c3ccccc3)ncc3cc(F)ccc23)cc1` the “hERG current change (%, negative = inhibition) at 10uM” value was 1.58%.
With `C/C(=N\OCC(=O)OC(C)C(=O)Nc1ccc(C(N)=O)cc1)c1ccc2c(c1)OCO2` (stereo not drawn) the “hERG current change (%, negative = inhibition) at 10uM” value was 9.34%.
`CC(=O)Nc1ccc(S(=O)(=O)NCC2CCC(C(=O)NCCCN(C)Cc3ccccc3)CC2)cc1` (stereo not drawn) was tested, and the “hERG current change (%, negative = inhibition) at 10uM” value was 6.98%.
For `CCCCCC(=O)N1CCN(CCN=CC2=C(O)CC(c3cccs3)CC2=O)CC1` (stereo not drawn), the “hERG current change (%, negative = inhibition) at 10uM” value was -106%.
For `CCCn1c(SCC(=O)NCc2ccccc2)n[nH]c1=O`, the “hERG current change (%, negative = inhibition) at 10uM” value was 7.49%.
In the case of `Cc1onc(-c2ccccc2Cl)c1C(=O)Oc1cc(N)n(S(=O)(=O)c2ccc(F)cc2)n1`, the “hERG current change (%, negative = inhibition) at 10uM” value is reported as -3.48%.
In the case of `O=C(N/N=C/c1c(O)n(-c2ccccc2)c(=O)[nH]c1=O)c1ccncc1`, the “hERG current change (%, negative = inhibition) at 10uM” value is reported as 16.2%.
With `O=C(c1ccncc1)N1CCN(C(=O)c2ccncc2)CC1` the “hERG current change (%, negative = inhibition) at 10uM” value was 12%.
For `Cc1ccc(C(=O)N/C(=C\c2cccs2)C(=O)NCc2ccncc2)cc1`, the “hERG current change (%, negative = inhibition) at 10uM” value was -52.9%.
With `Cc1cc(C(=O)NCC(=O)OCC(=O)NCC2CCCO2)ccc1[N+](=O)[O-]` (stereo not drawn) the “hERG current change (%, negative = inhibition) at 10uM” value was 15.3%.
In the case of `CCOC(=O)C1(CCOc2ccccc2)CCN(Cc2ccc(-n3cccn3)cc2)CC1`, the “hERG current change (%, negative = inhibition) at 10uM” value is reported as -84.1%.
With `COc1ccc(N2CCN(c3nc(Cl)nc(Nc4ccc(F)cc4)n3)CC2)cc1` the “hERG current change (%, negative = inhibition) at 10uM” value was 7.8%.
For `Cc1ccc2c(C)c(C(=O)N3CCC(N4CCC(C(=O)NC5CC5)CC4)CC3)oc2c1`, the “hERG current change (%, negative = inhibition) at 10uM” value was -59.1%.
With `O=C(OCc1ccc([N+](=O)[O-])cc1)c1cc(S(=O)(=O)N2CCCCC2)ccc1N1CCOCC1` the “hERG current change (%, negative = inhibition) at 10uM” value was -75.9%.
With `O=C(CNC(=O)c1cccs1)Nc1ccncc1` the “hERG current change (%, negative = inhibition) at 10uM” value was 8.67%.
With `O=C(Cc1ccccc1)NNC(=O)c1ccccc1C(=O)O` the “hERG current change (%, negative = inhibition) at 10uM” value was -5.66%.
`Cl.OC1(CN2CCOCC2)C2CC3CC(C2)CC1C3` (stereo not drawn) was tested, and the “hERG current change (%, negative = inhibition) at 10uM” value was 11%.
In the case of `COc1cc(OC)cc(C(=O)N(Cc2cc3cc(C)ccc3[nH]c2=O)C(C)C)c1`, the “hERG current change (%, negative = inhibition) at 10uM” value is reported as -7.49%.
`O=C(CCN1C(=O)COc2ccccc21)NCCCN1CCN(c2ccccc2F)CC1` was tested, and the “hERG current change (%, negative = inhibition) at 10uM” value was -42.7%.
`Cc1csc(NC(=O)CSc2nccn2Cc2ccco2)n1` was tested, and the “hERG current change (%, negative = inhibition) at 10uM” value was 4.55%.
In the case of `NC(=O)c1nsc(C(=O)N(c2ccc3c(c2)OCO3)C(C(=O)NCC2CCCO2)c2ccc(F)cc2)c1N` (stereo not drawn), the “hERG current change (%, negative = inhibition) at 10uM” value is reported as -8.25%.
For `Cc1nn(Cc2n[nH]c(=S)n2Cc2ccccc2)c(C)c1Cl`, the “hERG current change (%, negative = inhibition) at 10uM” value was 14%.
With `C/C(=N/NC(=O)c1ccc(Cl)cc1Cl)c1cccnc1` the “hERG current change (%, negative = inhibition) at 10uM” value was 16.4%.
`Fc1ccc(CNCCc2ccc3c(c2)OCO3)cc1` was tested, and the “hERG current change (%, negative = inhibition) at 10uM” value was -3.52%.
`CCN(CC)C(=O)C1CCCN(c2ccc([N+](=O)[O-])cc2/C=N/NC(=O)c2cccc(Br)c2)C1` (stereo not drawn) was tested, and the “hERG current change (%, negative = inhibition) at 10uM” value was -0.713%.
With `COc1ccc(Cl)cc1N(CC(=O)NC1CC2CCC1C2)S(=O)(=O)c1ccccc1` (stereo not drawn) the “hERG current change (%, negative = inhibition) at 10uM” value was -31.5%.
In the case of `CCn1c(C)[n+](CC)c2ccc(C(=O)N(C)c3ccccc3)cc21.[I-]`, the “hERG current change (%, negative = inhibition) at 10uM” value is reported as 37.4%.
